Shown are actives, neighbours in structure and some others; about 19% of the full set was active somewhere.
ELG1 DNA repair – ELG1-dependent DNA repair inhibition | HEK293T ELG1-luciferase reporter, luminescence, 16 h; DNA damage induced by 5-fluorouridine | Potency, µM (top dose mostly 46.1 µM), actives largely listed as inhibitors | 2.3% of 330,000 active; note: nearly all actives have a fitted effect of over 55% in size
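Overnight (16 hr) co-exposure of 2,000 cells/well to 5-fluorouridine and compound at 37 °C preceded detection. Luciferase was quantified via ONE-Glo luminescence; loss of signal denotes inhibition.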
IL1B secr inh – blocks inflammasome-driven IL-1 beta release; THP-1 LPS/ATP IL-1B secretion, AlphaLISA, 16 h; hits give low values; activity change, % at 57.5 µM; 4.7% of 360,000 active; AID 743279; in the data active = activity change below about -50%; inconclusive = mostly about -30% to -49%
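THP-1 cells pretreated 1 hr with compounds (up to 57.5 uM final), then stimulated with LPS (250 ng/mL final) plus ATP (1.25 mM final); secreted IL-1B measured by AlphaLISA after 16 hr, decreased signal indicating inhibition.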
TDP1 cell noCPT – qHTS for Inhibitors of human tyrosyl-DNA phosphodiesterase 1 (TDP1): qHTS in cells in absence of CPT; DT40 Tdp1-/- hTDP1 cells, no CPT, ATP luminescence, 48 h; Potency, µM (titrated, usually from 46.2 µM), usual class: inhibitors; 15% of 420,000 active; note: nearly all actives have a fitted effect of over 55% in size
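Chicken DT40 Tdp1-/- cells stably complemented with human TDP1 were seeded at 400 cells/well with DMSO in place of 20 nM camptothecin. After compound pinning, cells grew at least 48 hr at 37 °C; viability read by CellTiter-Glo luminescence.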
HT1080 IDH1KD tx – toxicity to HT-1080 IDH1 knockdown cells (counter line) | HT-1080 IDH1 knockdown viability, ATP luminescence, 48 h | Potency, µM (titrated, usually from 46.1 µM), actives largely listed as cytotoxic | 2% of 360,000 active | AID 686971
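HT-1080-IDH1KD cells (IDH1 knocked down), 750/well in RPMI with 5% FBS, treated with compound 48 h at 37 degrees C. Viability by CellTiter-Glo luminescence, normalised to DMSO and no-cell wells; concentration-response curves classed.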
HT1080-NT tox – kills 2HG-producing HT-1080-NT fibrosarcoma cells | HT-1080-NT fibrosarcoma viability, CellTiter-Glo ATP luminescence, 48 h | Potency, µM (top dose mostly 46.1 µM), hits mostly cytotoxic | 1.6% of 360,000 active | AID 686970;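 note: NT is the 2HG producing partner of a matched IDH1 knockdown line; nearly all actives have a fitted effect of over 55% in size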
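HT-1080-NT fibrosarcoma cells (2HG-overproducing), 750 cells/well in RPMI with 5% FBS, dosed after 2 h and incubated 48 h at 37C. CellTiter-Glo luminescence normalized to DMSO and no-cell wells; concentration-response curves fitted and classed.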
TDP1 cell CPT – DT40-hTDP1 cell growth loss with CPT. chicken DT40 Tdp1-/-;hTDP1 cells + 20 nM CPT, ATP luminescence, 48 h. Potency, µM (highest dose often 46.2 µM), hits mostly inhibitors. 12% of 420,000 active. AID 686979; note: nearly all actives have a fitted effect of over 55% in size
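Cell growth measured by CellTiter-Glo luminescence after a minimum 48 h, 37 C compound exposure with 20 nM CPT in Tdp1-knockout DT40 cells stably expressing hTDP1, seeded 400/well; qHTS titration format.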
Of the large screens only hits and unclear results are named; the others gave an inactive call. Unless noted, calls come from the whole dose curve; as a rule, active = well fitted curve in the direction sought with a large enough effect; inconclusive = small, poorly fitted or top-dose-only effect, or another doubt; inactive = no such curve, though single readings can be large; an effect the other way counts as inactive or inconclusive.

O=C(Cn1c(=O)oc2cccnc21)Nc1ccc(C(F)(F)F)cc1	none
Cc1[nH]c(=O)[nH]c(=O)c1C1N2CC3(C(C)C)CN1CC(C(C)C)(C2)C3=O (stereo unspecified)	none (no result: ELG1 DNA repair, IL1B secr inh, HT1080 IDH1KD tx, HT1080-NT tox)
CCOc1ccc(NC(=O)c2ccc(N3CC4CC(C3)c3cccc(=O)n3C4)c(N)c2)cc1 (stereo unspecified)	TDP1 cell CPT inconclusive
COc1ccc(C(=O)Nc2scc(-c3ccc(Cl)cc3Cl)c2C(N)=O)cc1	ELG1 DNA repair inconclusive, IL1B secr inh inconclusive, TDP1 cell noCPT 15µM, TDP1 cell CPT inconclusive
COc1cccc(C(=O)Nc2ccc3nc(SCC(=O)N4CCc5ccccc54)sc3c2)c1	TDP1 cell noCPT 4.6µM, TDP1 cell CPT 3.3µM (no result: ELG1 DNA repair, IL1B secr inh, HT1080 IDH1KD tx, HT1080-NT tox)
CCOc1ccccc1CNC(=O)Cn1nc(C)c2c(C)n(-c3ccc(C)cc3)nc2c1=O	ELG1 DNA repair 2.91µM, TDP1 cell noCPT inconclusive, TDP1 cell CPT inconclusive
CC(=O)c1c(C)[nH]c(C(=O)Nc2nccs2)c1C	ELG1 DNA repair inconclusive, TDP1 cell noCPT 13µM, HT1080 IDH1KD tx inconclusive, TDP1 cell CPT 12µM
COc1ccc(CN(Cc2cccn2C)C(=O)c2cc3cc(OC)ccc3[nH]2)cc1	ELG1 DNA repair inconclusive, IL1B secr inh -81, TDP1 cell noCPT inconclusive, TDP1 cell CPT inconclusive
CC(C)c1onc(C(=O)N2CCCCC2)c1[N+](=O)[O-]	IL1B secr inh -65, TDP1 cell noCPT inconclusive
Cc1cnc(C)c(Nc2nc(C(N)Cc3ccccc3)cs2)n1 (stereo unspecified)	TDP1 cell noCPT inconclusive, HT1080 IDH1KD tx inconclusive, HT1080-NT tox inconclusive, TDP1 cell CPT inconclusive (no result: ELG1 DNA repair)
O=C(CSc1ccc(Cl)cc1)OCC(=O)N1CCN(c2ccccc2)CC1	none
COc1ccc(C2=NN(C(=O)c3cccs3)C(c3ccc(OC)cc3)C2)cc1 (stereo unspecified)	IL1B secr inh inconclusive, TDP1 cell noCPT 18.4µM, TDP1 cell CPT inconclusive
Cc1csc(NC(=O)COc2ccc3c(C)cc(=O)oc3c2)n1	none
COC(=O)N1CCCCC1c1cc(C(=O)NCc2ccc(F)cc2)no1 (stereo unspecified)	none (no result: ELG1 DNA repair)
O=C(c1ccc(C(F)(F)F)cc1)N(Cc1cc2ccc(F)cc2nc1N1CCOCC1)C1CC1	TDP1 cell noCPT inconclusive (no result: ELG1 DNA repair, IL1B secr inh, HT1080 IDH1KD tx, HT1080-NT tox)
CCC1CCCCN1S(=O)(=O)c1ccc(NC(=O)c2cc(=O)c3c(C)cc(C)cc3o2)cc1 (stereo unspecified)	TDP1 cell noCPT 14.6µM (no result: ELG1 DNA repair, IL1B secr inh, HT1080 IDH1KD tx, HT1080-NT tox)
COc1cccc(C(=O)NC(c2ccc(Cl)cc2)c2cc(Cl)c3cccnc3c2O)c1 (stereo unspecified)	TDP1 cell noCPT 5.8µM, TDP1 cell CPT 8.2µM (no result: ELG1 DNA repair, IL1B secr inh, HT1080 IDH1KD tx, HT1080-NT tox)
CCc1cc2c(=O)[nH]c(CC(N)=O)nc2s1	IL1B secr inh -66
Cc1nc2cc(OC3(C)CCN(Cc4ccc(OC(F)(F)F)cc4)C3)ccc2s1 (stereo unspecified)	TDP1 cell noCPT inconclusive, HT1080 IDH1KD tx inconclusive, HT1080-NT tox inconclusive, TDP1 cell CPT inconclusive (no result: ELG1 DNA repair)
COCC(=O)N1CCC[C@@]2(CCN(C(=O)Nc3ccccc3)C2)C1	none (no result: ELG1 DNA repair, IL1B secr inh, HT1080 IDH1KD tx, HT1080-NT tox)
COc1ccc(NC(=O)[C@H](Cc2ccccc2)N2Cc3ccccc3C2=O)cc1OC	none (no result: ELG1 DNA repair, IL1B secr inh, HT1080 IDH1KD tx, HT1080-NT tox)
C/C=C1\NC(=O)[C@H](C)NC(=O)[C@@H](NC(=O)[C@H](Cc2ccc(O)cc2)NC(=O)[C@@H](NC(=O)/C(C)=C/C)C(C)C)[C@@H](C)OC(=O)[C@H](CC(C)C)NC(=O)[C@@H](CCC(=O)O)NC1=O	none (no result: ELG1 DNA repair)
Cc1cccc[n+]1CC(=O)Nc1ccc([N+](=O)[O-])cc1	none
Cc1ccccc1C(=O)Nc1ccc(C(=O)OCc2cc(=O)n3nc(C(C)C)sc3n2)cc1	none (no result: ELG1 DNA repair, IL1B secr inh, HT1080 IDH1KD tx, HT1080-NT tox)
COc1ccccc1N1CCN(C(=O)c2c3c(nc4ccccc24)C(=O)N(C2CCCCC2)C3)CC1	TDP1 cell noCPT 21µM, TDP1 cell CPT 13µM (no result: ELG1 DNA repair, IL1B secr inh, HT1080 IDH1KD tx, HT1080-NT tox)
CS/C(=N\S(=O)(=O)c1cccs1)Nc1ccc(F)c(Cl)c1	TDP1 cell noCPT inconclusive
COc1cccc(CN2CCN(C(c3ccccc3)c3ccccc3)CC2)c1O	ELG1 DNA repair inconclusive, TDP1 cell noCPT 21µM, TDP1 cell CPT inconclusive
O=C(/C=C/c1ccc(F)cc1)Nc1nc2n(n1)C(c1ccc(Cl)cc1)C=C(c1ccccc1)N2 (stereo unspecified)	TDP1 cell noCPT 14.6µM, TDP1 cell CPT inconclusive (no result: ELG1 DNA repair, IL1B secr inh, HT1080 IDH1KD tx, HT1080-NT tox)
Cc1ccc(NC(=O)CN(C)C(=O)c2cn(Cc3ccccc3)nc2-c2cccnc2)cc1	TDP1 cell noCPT inconclusive
O=C(NCc1ccccn1)c1nn(-c2ccccc2F)nc1CO	TDP1 cell CPT inconclusive (no result: ELG1 DNA repair, IL1B secr inh, HT1080 IDH1KD tx, HT1080-NT tox)
CC(C)c1ccc2c(c1)[C@H]1OCC[C@H]1[C@@H](c1cccs1)N2	ELG1 DNA repair inconclusive, TDP1 cell noCPT 10µM, HT1080 IDH1KD tx 3.3µM, HT1080-NT tox 2.9µM, TDP1 cell CPT 16µM
